Laboratory results taken from PubChem BioAssay AID589 (National Center for Advancing Translational Sciences (NCATS), 2007).
Among all 59,000 compounds or so, about 6,200 (11%) were called active. Inconclusive results (about 9%) are left out. Cut-off read from the data, not from the text of the source: active = max dye-equivalent concentration above about 10 nM; inconclusive = mostly about 1.1 nM to 9.6 nM; inactive = weaker than that. Many of the other results were omitted from the sample, so actives are more common in it than they were.

Assay: qHTS Assay for Spectroscopic Profiling in 4-MU Spectral Region
Details: compound autofluorescence, 340/450 nm, 4-MU equivalents; active compounds read high
Outline: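 Compounds in 100 mM Tris, pH 8.0, incubated 15 min at room temperature, then fluorescence read at 340 nm excitation/450 nm emission. Signal converted to 4-MU dye-equivalent concentration using an on-plate six-point 4-MU standard curve.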

SMILES	max dye-equivalent concentration
COc1ccc(Oc2ncc3nc(-c4ccc(F)cc4)c(=O)n(C)c3n2)cc1	inactive
COc1cccc(NC(=O)C2CCCN2C(=O)OCc2ccccc2)c1 (stereo not given)	inactive
N#Cc1cccc(-c2nc3cnc(N4CCNCC4)nc3n(C3CC3)c2=O)c1	300 nM (active)
CCCOc1cccc(C(=O)Nc2nnn(CCC)n2)c1	inactive
Cc1ccnc(SCCn2c(Br)nc3c2c(=O)[nH]c(=O)n3C)n1	inactive
CCOC(=O)C1C(=O)OC2(CCCC2)C1C(=O)OCC (stereo not given)	inactive
Cc1noc(C)c1S(=O)(=O)Nc1ccc(C(=O)O)cc1	inactive
COc1cc(-c2nnc(Cn3cc(C(F)(F)F)ccc3=O)o2)cc(OC)c1OC	inactive
O=C(Nc1ccccc1F)C1C2C=CC3(O2)C1C(=O)N(c1cccnc1)C3C(=O)NC1CCCCC1 (stereo not given)	inactive
Cc1ccnc(N2CCN(C(=O)CSc3nc4ccccc4nc3N3CCCCC3)CC2)c1	29 nM (active)
C=CCn1c(COc2cccc3cccnc23)nnc1SCC(=O)OC	inactive
CCC(C)(C)NC(=O)C(c1cccn1C)N(Cc1ccc(C)cc1)C(=O)Cn1nnc2ccccc21 (stereo not given)	inactive
O=C(CCS(=O)(=O)Cc1ccccc1F)NCCCN1CCCCC1	inactive
COC(=O)c1ccc(NCC(=O)c2ccccc2)cc1	inactive
COc1ccc(CCN(C)CCN2C(=O)c3ccccc3C2=O)cc1OC	inactive
CCOCCCNS(=O)(=O)Cc1ccccc1	inactive
Cc1ccc(C(C)C)c(OCc2nnc(SCC(=O)Nc3nccs3)n2C)c1	inactive
CCOC(=O)c1cc(-c2ccc(Cl)s2)nc2c1c(C)nn2C	180 nM (active)
CCCCC[C@H](O)CCCC(=O)O	inactive
CCOc1nc(-c2ccc(OC)cc2)ccc1-c1noc(-c2cc(OC)c(OC)c(OC)c2)n1	57 nM (active)
CCN(CC)S(=O)(=O)c1ccc2[nH]cc(C(=O)NCCc3ccccc3)c(=O)c2c1	inactive
CS(=O)(=O)N1CCC[C@@]2(CCN(c3ccncc3)C2)C1	inactive
O=C(NCC(F)(F)F)Nc1nnc(C(F)(F)F)s1	inactive

SMILES	max dye-equivalent concentration
CN1c2ccccc2-c2nc3ccccc3n2C1c1ccco1 (stereo not given)	2800 nM (active)
CCOc1ccc2[nH]c(=O)c(CN(CCCO)C(C)=O)cc2c1	300 nM (active)
CC(=O)C1=C(O)C(=O)N(c2ccc(S(N)(=O)=O)cc2)C1c1ccccc1F (stereo not given)	21 nM (active)
COc1cccc(N2C(=O)CC(N3CCN(S(=O)(=O)c4ccccc4)CC3)C2=O)c1 (stereo not given)	inactive
Cc1cc(N2C(=O)c3ccc(C(=O)NCc4ccccc4)cc3C2=O)no1	inactive
CCNc1ncc2nc(CCc3ccccc3)c(=O)n(-c3ccc(OC)cc3)c2n1	12 nM (active)
O=C(CSc1nc(-c2ccco2)cc(C(F)(F)F)n1)N1CCc2ccccc2C1	inactive
O=C(NCCc1ccco1)c1nn(Cc2ccccc2)c(=O)c2ccccc12	inactive
O=C1CC(c2cccc(F)c2)C2=C(CCCC2=O)N1 (stereo not given)	inactive
CN1[C@H]2CC(OC(=O)[C@@H](CO)c3ccccc3)C[C@H]1[C@H]1O[C@H]12 (stereo not given in full)	inactive
CCn1nc(C(=O)OCC(=O)N2c3ccccc3CC2C)c2ccccc2c1=O (stereo not given)	inactive
CCOc1ccc2cc(C#N)c(SCC(=O)OC)nc2c1	37 nM (active)
Cc1cccc(NC(=O)CSc2nnc(CCCCCNC(=O)OC(C)(C)C)o2)c1C	inactive
O=C(Oc1ccc(-c2nc(-c3ccccn3)no2)cc1)c1ccccc1	inactive
COC(=O)c1ccc(N(CC(=O)NC2CCCC2)C(=O)CNC(=O)c2ccco2)cc1	inactive
CCOC(=O)c1c(NC(=O)CSc2nnc(C)c(=O)[nH]2)sc2c1CCC2	inactive
c1ccc(CCN2CN=C(Nc3nc4ccccc4o3)NC2)cc1	inactive
Cc1cc(C)nc(N2CCN(c3ncnc4c3oc3ccccc34)CC2)n1	inactive
FC(F)(F)c1nnc2sc(-c3ccco3)nn12	inactive
CCOC(=O)N1CCN(C(=O)CSc2nnc(-c3c[nH]c4ccccc34)n2CCOC)CC1	inactive
N#Cc1ccc(CN2CCCC3(CCN(C(=O)c4ccco4)CC3)C2)cc1	inactive
C#CCNc1nc(C(C)C)nc2c1nnn2Cc1ccccc1F	inactive
CC(C)Cn1c(CCC(=O)O)ccc1-c1cccs1	350 nM (active)

SMILES	max dye-equivalent concentration
CC(C)n1c(SCC(=O)Nc2ccccc2N2CCCCC2)nc2c1c(=O)n(C)c(=O)n2C	inactive
O=C(O)C1=CCCN(CCON=C(c2ccccc2)c2ccccc2)C1	inactive
CCOc1ccc(NC(=O)N2CCN(CC)CC2)cc1	inactive
CCOC(=O)N1CCC(NC(=O)CN2C(=O)COc3ccc(C(C)(C)C)cc32)CC1	inactive
CN(C)CCCn1c(N)c(C#N)c2nc(C#N)c(C#N)nc21	730 nM (active)
Cc1ccccc1Nc1nnc(C)c(=O)[nH]1	inactive
Cc1cc(C)c(C#N)c(SCc2ccc3c(c2)OCO3)n1	inactive
O=C(NC1CCCCC1)c1ccc2c(=O)n(CC3CCCO3)c(=O)[nH]c2c1 (stereo not given)	16 nM (active)
CCOC(=O)N1CCN(C(=O)c2ccc3nc4cc(Cl)ccc4c(=O)n3c2)CC1	1300 nM (active)
CCCN(CCC)CCNC(=O)c1cc2c(C)nc3ccccc3c2o1	17 nM (active)
CC1(C)SC2c3ccccc3C(=O)N2[C@@H]1C(=O)NCc1ccco1 (stereo not given in full)	inactive
CCOP1(=O)C=C(C(C)(C)C)OC1c1ccc(F)cc1 (stereo not given)	inactive
COc1ccc(OC)c(NC(=O)CSc2nc3cccnc3n2C)c1	inactive
O=C(Nc1ccc(F)cc1)c1cccnc1N1CCOCC1	inactive
COc1cccc(NC(=O)CN(C)S(=O)(=O)c2ccc(C)cc2)c1	inactive
CN1CCN(CCCNC(=O)c2cc3c(=O)oc4ccccc4c3s2)CC1	inactive
Cc1ccc(Oc2ccc(N)cc2)cc1	inactive
CCOc1ccccc1NC(=O)CCN1CCN(S(=O)(=O)c2ccc(OC)cc2)CC1	inactive
COc1ccc(-c2nnc(SCC(=O)c3ccco3)n2-c2ccccc2)cc1	inactive
COc1ccc(OCCCC(=O)Nc2nnc(C3CCCO3)s2)cc1 (stereo not given)	inactive
Cc1cccc(-c2noc(-c3ccc(F)cc3)n2)c1	inactive
COc1ccc(C2C3=C(CC(C)(C)CC3=O)Oc3ncn4nc(-c5cccnc5)nc4c32)cc1OC (stereo not given)	inactive
Cc1ccccc1CSc1nnc(-c2cccnc2)n1N	inactive

SMILES	max dye-equivalent concentration
COc1ccc(C(=O)CSc2nnc(COc3ccccc3)n2Cc2ccco2)cc1	inactive
O=C1c2ccccc2C(=O)N1CCCSc1ccccc1	inactive
CCc1c(C)c2c(C)[nH]nc2oc1=O	inactive
COc1cc(Cl)cc(C2NC(=O)NC(C)=C2C(=O)NCc2ccccc2)c1O (stereo not given)	inactive
O=C(c1ccc2c(c1)C(=O)N(c1ccc(Cl)cc1)C2=O)N1CCN(c2ccccn2)CC1	inactive
CNc1ncnc2ccc(-c3cccc(NS(C)(=O)=O)c3)cc12	inactive
CCn1c(=N)n(CC(=O)c2cccc(OC)c2)c2ccccc21	inactive
COc1ccc(C(=O)N(Cc2ccc(N(C)C)cc2)C2CCS(=O)(=O)C2)cc1 (stereo not given)	inactive
O=C(c1ccccc1)c1ccc(OC(=O)N2CCCC2)cc1	inactive
O=c1c(-c2ccc(F)cc2)nc2cnc(N3CCOCC3)nc2n1-c1ccccc1	23 nM (active)
NS(=O)(=O)c1cc2c(cc1Cl)NC(C(Cl)Cl)NS2(=O)=O (stereo not given)	6500 nM (active)
CCN(CC)C(=O)CSc1nnc(-c2cnccn2)n1-c1ccc(C)cc1	inactive
O=C(O)CN1C(=O)CC(Cc2ccccc2)C1=O (stereo not given)	inactive
O=C(OCC(=O)N1CCCC1)c1ccco1	inactive
CC1Cc2ccccc2N1C(=O)CSc1nc2ccccc2o1 (stereo not given)	inactive
COCCn1nnnc1C(c1ccccc1Cl)N1CCN(c2ccccc2OC)CC1 (stereo not given)	inactive
C=CCn1c(CC(=O)Nc2cccc(OC)c2)nnc1SCC(=O)NC1CCCCC1	inactive
CCc1nc(N2CCN(c3nc(C)cc(C)n3)CC2)c2oc3ccccc3c2n1	inactive
CCOC(=O)c1[nH]c2ccccc2c1N=C(C)N(CC)CC	inactive
Cc1ccn2cc(-c3nonc3C)cc2c1	inactive
Cn1c(=O)c2c(ncn2CC(=O)N2CCN(c3ccccc3)CC2)n(C)c1=O	inactive
CCc1ccc(-c2nnn(Cc3nc4ccccc4s3)n2)cc1	inactive
CSCCC(NS(=O)(=O)/C=C/c1ccccc1)C(=O)N1CCC(C)CC1 (stereo not given)	inactive

SMILES	max dye-equivalent concentration
CCC(c1nnnn1Cc1ccco1)N(Cc1cc2cc(OC)ccc2[nH]c1=O)C1CCCCC1 (stereo not given)	22 nM (active)
CCC(=O)Nc1cccc(NC(=O)c2cccnc2)c1	inactive
COc1ccc(NC(=O)c2c(C)oc3c2CCCC3)cc1	inactive
O=c1c(-c2cc(F)cc(F)c2)nc2cnc(Oc3ccccc3)nc2n1C[C@H]1CCCO1	12 nM (active)
Cc1cc(C)nc(NC2=NCC(=O)N2c2ccc(Cl)cc2)n1	inactive
Fc1ccc2nc(N3CCCCC3)sc2c1	inactive
CCCn1c(O)c(CN2CCCC(C)C2)c(C)c(C#N)c1=O (stereo not given)	13 nM (active)
COc1cccc(NC(=O)c2ccccc2SC)c1	inactive
CCOc1cccc(-c2nn3c(-c4ccccn4)nnc3s2)c1	inactive
CO[C@@H]1/C=C\O[C@]2(C)Oc3c(C)c(O)c4c(O)c(c(CN(C)C)c(O)c4c3C2=O)NC(=O)/C(C)=C\C=C[C@@H](C)[C@@H](O)[C@H](C)[C@@H](O)[C@H](C)[C@H](OC(C)=O)[C@@H]1C	inactive
O=C(Nc1nc2ccc(S(=O)(=O)N3CCCC3)cc2s1)C1CCCO1 (stereo not given)	inactive
Cc1nnc(NC2=NCCCCC2)o1	inactive
CCCSc1nc2c(c(=O)[nH]c(=O)n2C)n1CCc1ccccc1	inactive
CCCS(=O)(=O)N1CCN(C(=O)c2cccs2)CC1	inactive
COc1ccc2[nH]cc(CCNc3nc(-c4cccc(NS(C)(=O)=O)c4)nc4ccccc34)c2c1	inactive
Cc1ccc2cc3cc(C(=O)N4CCCCCC4)oc3nc2c1	12 nM (active)
O=C(Cn1cnc2c(cnn2-c2ccccc2)c1=O)NCc1ccccc1	inactive
CCOC(=O)c1sc2nc(CSCC(=O)OCc3ccc(C(=O)OC)o3)[nH]c(=O)c2c1C	inactive
COc1cc(NS(=O)(=O)c2ccc(NC(C)=O)cc2)cc(OC)c1	inactive
Cn1cccc1C(=O)NC(=O)COC(=O)Cc1coc2ccc3ccccc3c12	30 nM (active)
COCC(=O)N1CCC2(CCCN(c3ccccc3)C2)CC1	inactive
Cc1cn(C2C=CC(CO)O2)c(=O)[nH]c1=O (stereo not given)	inactive
O=C(NCCSc1ccccc1)c1ccco1	inactive
